FMDV inh: blocks foot and mouth disease virus; AID 1159524; hit rate 1.2% among 410,000; FMDV antiviral cell-based qHTS; Potency, µM (titrated, usually from 57.9 µM), most hits filed as inhibitors; calls by dose curve; tested in HEK293T cells; also: read-out not given here; nearly all actives have a fitted effect of over 45% in size
HCMV antiviral: inhibitors of human cytomegalovirus; HFF cells, HCMV-luciferase reporter, 72 h; active compounds read low; activity change, negative = inhibition, % at 57.5 µM; hit rate 4.5% among 410,000; AID 1259415; in the data active = activity change below about -60%; inconclusive = no clear call, values can overlap the other calls; inactive = above about -39%
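Cell-based, HFFs, 1000 cells/well, 16 h 37C; cpds in DMSO + HCMV-luc, MOI 1 PFU/cell; 72 h 37C; OneGlo luminescence after 5 min RT; norm. to buffer vs Salinomycin 10uM.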
Vaccinia mCherry: vaccinia inhibition (mCherry reporter); Potency, µM (titrated, usually from 36.5 µM), actives largely listed as inhibitors; Vaccinia virus mCherry reporter infection, fluorescence; AID 720579; hit rate 0.63% among 310,000; calls by dose curve; tested in A549 cells; also: nearly all actives have a fitted effect of over 35% in size
Vaccinia Venus: vaccinia inhibition (Venus reporter); hit rate 0.46% among 330,000; Vaccinia virus Venus reporter expression, fluorescence; Potency, µM (series often up to 36.5 µM), most hits filed as inhibitors; calls by dose curve; tested in A549 cells; also: nearly all actives have a fitted effect of over 30% in size
HCV inh: HCV inhibition | Huh7.5.1 HCVcc-Cre infection, luciferase reporter, 44 h | Potency, µM (highest dose often 41.8 µM), actives largely listed as inhibitors | hit rate 3.4% among 340,000
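1,000 cells/well; 4 h culture; + compound; + HCVcc-Cre (~0.5 moi); 44 h; luciferase substrate, RT 15 min; read 15 sec.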
HCV confirm: confirmation of hepatitis C virus inhibitors | shares compounds with HCV inh | HCVcc-Cre infectious virus cell assay, luciferase, inhibition | Potency, µM (highest dose often 41.8 µM), most hits filed as inhibitors | hit rate 78% among 640 | AID 720575; also: nearly all actives have a fitted effect of over 80% in size
HCV host tox: host cell cytotoxicity counter-screen for HCV inhibitors. shares compounds with HCV inh. HCV host cell line cytotoxicity counterscreen. Potency, µM (top dose mostly 41.8 µM), actives largely listed as inhibitors. hit rate 22% among 640. AID 720576;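 also: 44 h compound exposure; nearly all actives have a fitted effect of over 55% in size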
Numbers stand for hits; ! = a repeat was not active. Sampled rows, rich in hits. Any-hit rate of the full collection: about 7.3%. Unless noted, calls follow the shape of the dose curve; as a rule, active = well fitted curve in the direction sought with a large enough effect; inconclusive = small, poorly fitted or top-dose-only effect, or another doubt; inactive = no such curve, though single readings can be large; an effect the other way counts as inactive or inconclusive.

How did CCn1c(=O)n(CC)c2cc(N3CCCC3)c(NC(=O)c3cc(Cl)ccc3OC)cc21 do in these assays?
FMDV inh: inactive; HCMV antiviral: inactive; Vaccinia mCherry: inactive; Vaccinia Venus: inactive; HCV inh: 4µM; HCV confirm: 16µM; HCV host tox: inconclusive

What do the screens show for `COc1ccc(Cl)cc1NC(=O)C(C)OC(=O)C1=NNC(=O)CC1` (stereo unspecified)?
FMDV inh: inactive; HCMV antiviral: inactive; HCV inh: inconclusive; HCV confirm: inconclusive; HCV host tox: inactive

Results for Cc1cccc(OC(=O)CSc2nnc(-c3ccc4c(c3)OCO4)o2)c1C ?
FMDV inh: inactive; HCMV antiviral: inactive; Vaccinia mCherry: inactive; Vaccinia Venus: inactive

Results for CN1CCN(/N=C/c2ccc(Cl)c(Cl)c2)CC1 ?
FMDV inh: inactive; HCMV antiviral: inactive; Vaccinia mCherry: inactive; Vaccinia Venus: inactive; HCV inh: inconclusive; HCV confirm: inconclusive; HCV host tox: inactive

How did Cn1c(-c2ccsc2)c(-c2cccs2)c2cc(-c3ccc4cc[nH]c4c3)ccc21 do in these assays?
FMDV inh: inactive; HCMV antiviral: inconclusive; Vaccinia mCherry: inconclusive; Vaccinia Venus: inactive; HCV inh: 1.1µM; HCV confirm: 11µM; HCV host tox: inactive

Results for Cc1ccc(NC(=O)N(Cc2ccc3c(c2)OCO3)C2CCN(Cc3ccccc3)CC2)cc1C ?
FMDV inh: inactive; HCMV antiviral: inactive; Vaccinia mCherry: inactive; Vaccinia Venus: inactive

What do the screens show for `COc1ccc(/C=N\NC(=O)c2ccccc2[N+](=O)[O-])cc1COc1c(F)c(F)c(F)c(F)c1F`?
FMDV inh: inactive; HCMV antiviral: inactive; Vaccinia mCherry: inactive; Vaccinia Venus: inactive; HCV inh: 2.5µM; HCV confirm: 13µM; HCV host tox: inactive

How did Cc1cccc(C(=O)Nc2sc3c(c2C(=O)N2CCCCC2)CCC(C)C3)c1 (stereo unspecified) do in these assays?
FMDV inh: inactive; HCMV antiviral: inactive; Vaccinia mCherry: inactive; Vaccinia Venus: inactive

How did Cc1ccc(S(=O)(=O)N(CC(=O)Nc2c(C)cccc2C)c2cccc(Cl)c2)cc1 do in these assays?
FMDV inh: inactive; HCMV antiviral: inconclusive; Vaccinia mCherry: inactive; Vaccinia Venus: inactive

Results for CN1C(=O)Cc2cc(S(=O)(=O)CCC(=O)Nc3ccc(Cl)cc3)ccc21 ?
FMDV inh: inactive; HCMV antiviral: inactive; Vaccinia mCherry: inactive; Vaccinia Venus: inactive

How did S=C(NCC1CCCO1)N1CCN(c2ccccc2)CC1 (stereo unspecified) do in these assays?
FMDV inh: inactive; HCMV antiviral: inactive; Vaccinia mCherry: inactive; Vaccinia Venus: inactive; HCV inh: inactive

Results for Cc1noc(C)c1COC(=O)c1ccc(F)c(S(=O)(=O)N2CCCCC2)c1 ?
FMDV inh: inactive; HCMV antiviral: inactive; HCV inh: inconclusive; HCV confirm: 28µM; HCV host tox: inactive

How did CCOc1ccccc1NC(=O)CN(C)S(=O)(=O)c1ccc2nc(C)sc2c1 do in these assays?
FMDV inh: inactive; HCMV antiviral: inactive; Vaccinia mCherry: inactive; Vaccinia Venus: inactive

What do the screens show for `Cc1ccc(C(=O)c2c3ccc([N+](=O)[O-])cc3[n+]([O-])n2CCCN)cc1`?
FMDV inh: inactive; HCMV antiviral: inactive; Vaccinia mCherry: inconclusive; Vaccinia Venus: 14µM; HCV inh: 7.9µM; HCV confirm: 7µM; HCV host tox: inactive

Results for CC(C)C[C@@H]1COc2cc(N3CCOCC3)ccc2S(=O)(=O)N1 ?
HCMV antiviral: inactive

Results for CC1(C)Oc2ccc3ccc(=O)oc3c2-c2cn[nH]c21 ?
FMDV inh: inactive; HCMV antiviral: -81; Vaccinia Venus: inconclusive; HCV inh: 7.1µM; HCV confirm: inconclusive; HCV host tox: inconclusive

How did COc1cc(NC(=O)c2c(C)oc3ncnc(N4CCCCC4)c23)cc(OC)c1 do in these assays?
FMDV inh: inactive; HCMV antiviral: inconclusive; Vaccinia mCherry: inactive; Vaccinia Venus: inactive

Results for COc1ccc(C(=O)NC2CCCc3c2cnn3-c2ccccc2F)cc1OC (stereo unspecified) ?
FMDV inh: inconclusive; HCMV antiviral: inconclusive; HCV inh: 4.5µM; HCV confirm: 7µM; HCV host tox: inconclusive

What do the screens show for `CC(C)CN(C(=O)CCCOc1ccc(Cl)cc1Cl)c1c(N)n(Cc2ccccc2)c(=O)[nH]c1=O`?
FMDV inh: inactive; HCMV antiviral: inactive; Vaccinia mCherry: inactive; Vaccinia Venus: inactive; HCV inh: inconclusive; HCV confirm: 11µM; HCV host tox: inactive

What do the screens show for `O=C(NCC(c1ccc2c(c1)OCO2)N1CCOCC1)C(=O)Nc1ccc(Cl)cc1` (stereo unspecified)?
FMDV inh: inactive; HCMV antiviral: inconclusive; Vaccinia mCherry: inactive; Vaccinia Venus: inactive

How did Oc1ccccc1N=Nc1nc(-c2ccccc2)c(-c2ccccc2)[nH]1 do in these assays?
FMDV inh: 28µM; HCMV antiviral: -107; Vaccinia mCherry: inconclusive; Vaccinia Venus: inconclusive; HCV inh: 3.5µM; HCV confirm: 7.9µM; HCV host tox: inactive

How did COc1ccc(CCC(C)NC(=O)Cc2ccc(OC)c(OC)c2)c(OC)c1 (stereo unspecified) do in these assays?
FMDV inh: inconclusive; HCMV antiviral: inactive; HCV inh: 7.1µM; HCV confirm: 11µM; HCV host tox: inconclusive

Results for CCn1c(SC)nnc1-c1sc2cc(Cl)ccc2c1Cl ?
FMDV inh: inactive; HCMV antiviral: inconclusive; Vaccinia Venus: inactive; HCV inh: 5.6µM; HCV confirm: inactive; HCV host tox: inactive

How did Cc1ccc(C=Nc2ccccc2C#N)s1 do in these assays?
FMDV inh: inactive; HCMV antiviral: inactive; Vaccinia mCherry: inactive; Vaccinia Venus: inactive; HCV inh: inactive

What do the screens show for `Cc1cc2[nH]c3c(c[n+](C)c4ccccc34)c2cc1C`?
FMDV inh: inactive; HCMV antiviral: -98; HCV inh: 5µM; HCV confirm: 16µM; HCV host tox: inconclusive

What do the screens show for `Cn1c(-c2ccccc2)c(CCO)c2ccccc21`?
FMDV inh: inactive; HCMV antiviral: inactive; HCV inh: inactive

Results for COC(=O)c1ccccc1NC(=O)Cn1c(=O)n(CCCC(=O)NCCc2ccc(OC)c(OC)c2)c(=O)c2ccccc21 ?
FMDV inh: inactive; HCMV antiviral: inactive; Vaccinia mCherry: inactive; Vaccinia Venus: inactive

How did O=C(Nc1ccccc1C(F)(F)F)N1CCC(CN2CCc3ccccc3C2)CC1 do in these assays?
FMDV inh: inactive; HCMV antiviral: inactive; Vaccinia mCherry: inactive; Vaccinia Venus: inactive

How did C[C@]12CC[C@@H]3c4ccc(O)c(O)c4CC[C@H]3[C@@H]1CC[C@@H]2O do in these assays?
FMDV inh: inactive; HCMV antiviral: -91; Vaccinia mCherry: inactive; Vaccinia Venus: inactive; HCV inh: 2.8µM; HCV confirm: 20µM; HCV host tox: inactive

How did Cc1cccc(C(=O)NNc2ncnc3c2cnn3-c2ccc(C)c(Cl)c2)c1 do in these assays?
FMDV inh: inactive; HCMV antiviral: inactive; Vaccinia mCherry: inactive; Vaccinia Venus: inactive
